DRD3 antagonist: antagonists of human D3 dopamine receptor | P35462 | D3R cells, DiscoveRx beta-arrestin luminescence, antagonist mode; active compounds read low | max response, negative = inhibition, % | actives 2.5% (n = 360,000) | AID 652054; in the data active means max response below about -50%; inconclusive means no clear call, values can overlap the other calls
Target sequence (P35462 whole entry, looked up): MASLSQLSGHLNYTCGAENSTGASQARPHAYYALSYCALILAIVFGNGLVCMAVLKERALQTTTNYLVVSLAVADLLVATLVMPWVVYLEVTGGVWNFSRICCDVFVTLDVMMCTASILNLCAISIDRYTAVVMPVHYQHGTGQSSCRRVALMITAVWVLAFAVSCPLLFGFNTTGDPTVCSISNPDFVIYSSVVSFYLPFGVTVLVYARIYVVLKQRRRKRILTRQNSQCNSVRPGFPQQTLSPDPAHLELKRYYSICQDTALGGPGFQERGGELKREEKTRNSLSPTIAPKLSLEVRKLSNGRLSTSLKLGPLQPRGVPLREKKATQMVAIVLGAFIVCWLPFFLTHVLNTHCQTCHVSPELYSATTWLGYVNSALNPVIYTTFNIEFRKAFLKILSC
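Cells expressing the human receptor were seeded at 1500 cells/well, incubated overnight at 37 degrees C in 5% CO2, then exposed to library compounds with dopamine controls for 90 minutes at 37 degrees C before luminescent detection.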
IL-1B inflam inh: inhibitors of inflammasome signaling (IL-1 beta secretion); AID 743279; actives 4.7% (n = 360,000); THP-1 LPS/ATP IL-1B secretion, AlphaLISA, 16 h; active compounds read low; activity change, % at 57.5 µM; in the data active means activity change below about -50%; inconclusive means mostly about -30% to -49%
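Secreted IL-1B measured by AlphaLISA bead assay after 16 h compound exposure of THP-1 cells; compounds (final up to 57.5 uM) added 1 h before LPS (250 ng/mL) and ATP (1.25 mM) stimulation; lower signal means less secretion.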
DRD3 agonist: D3 dopamine receptor (human) agonism. actives 0.58% (n = 410,000). AID 652048. D3R DiscoveRx beta-arrestin cells, luminescence, 90 min. max activation, %. P35462; in the data active means max activation above about 30%
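Agonist-mode cell screen: cells plated at 1500/well and incubated overnight at 37 °C, then exposed to library compounds for 90 min at 37 °C. Detection reagent was added for 30–60 min at room temperature, and luminescence was read.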
DT40 TDP1 no CPT: qHTS for Inhibitors of human tyrosyl-DNA phosphodiesterase 1 (TDP1): qHTS in cells in absence of CPT; actives 15% (n = 420,000); DT40 Tdp1-/- hTDP1 cells, no CPT, ATP luminescence, 48 h; Potency, µM (top dose mostly 46.2 µM), actives largely listed as inhibitors; AID 686978, 2013; further: nearly all actives have a fitted effect of over 55% in size
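DT40 Tdp1-/-;hTDP1 cells, no CPT (DMSO vehicle only), 400 cells/well; compounds pin-transferred; ≥48 hr, 37 °C; CellTiter-Glo 30 min RT dark, luminescence read.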
ClpP mod: qHTS Assay for Activators of ClpP. actives 1.9% (n = 340,000). purified B. subtilis ClpP, FRET peptide cleavage, 20 min. Potency, µM (series often up to 57.5 µM). ATP-dependent Clp protease proteolytic subunit (Bacillus subtilis (strain 168)), P80244; active means well fitted falling curve with a large enough effect; inconclusive means small, poorly fitted or top-dose-only effect; inactive means no such curve, though single readings can be large or run the other way; further: the source files actives as falling curves though it sought activators and does not explain the sign; nearly all actives have a fitted effect of over 65% in size
Target sequence (P80244 whole entry, looked up): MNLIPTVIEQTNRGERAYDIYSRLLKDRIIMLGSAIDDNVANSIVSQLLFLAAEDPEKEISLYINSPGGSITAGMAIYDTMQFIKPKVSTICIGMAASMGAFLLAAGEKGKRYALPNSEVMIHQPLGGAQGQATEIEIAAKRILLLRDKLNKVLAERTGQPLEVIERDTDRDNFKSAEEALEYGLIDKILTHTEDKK
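FRET quenching reversal measured ClpP activation: 10 microg/mL B. subtilis ClpP at pH 8 with the FRET-FV decapeptide, read at 430 nm after 320 nm excitation. The 20-min minus 0-min signal was scaled between DMSO/no-enzyme wells and ADEP (5.8 microM final).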
TDP1 cell CPT: growth inhibition of DT40 Tdp1-/-;hTDP1 cells with camptothecin (screen for TDP1 inhibitors) | chicken DT40 Tdp1-/-;hTDP1 cells + 20 nM CPT, ATP luminescence, 48 h | Potency, µM (titrated, usually from 46.2 µM), usual class: inhibitors | actives 12% (n = 420,000) | AID 686979; further: nearly all actives have a fitted effect of over 55% in size
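Chicken DT40 Tdp1-/- cells stably complemented with human TDP1 were seeded at 400 cells/well in medium containing 20 nM camptothecin, exposed to pin-transferred compounds, and grown at 37 °C for at least 48 hr. Viability was read as ATP luminescence.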
Large screens that a line does not name were inactive; ! = not confirmed by another sample. Rows were chosen to be rich in hits. Some 21% of all compounds tested hit in one or more screens of this group. Unless noted, the call rests on the fitted dose curve; in most records, active means well fitted inhibition curve with a large enough effect; inconclusive means small, poorly fitted or top-dose-only effect; inactive means flat fitted curve, though single readings scatter.

COc1ccc(Cn2c(=O)n(-c3ccc(C)cc3)c(=O)c3c2c2cc(C)ccc2n3C)cc1	DRD3 agonist 37 (no result: DRD3 antagonist, IL-1B inflam inh)
COc1ccc(N=Nc2cc(-c3ccccc3)ccc2O)cc1	none (no result: ClpP mod)
COc1cc(NC(=O)Cn2cnc3c(OCc4ccccc4)ncnc32)cc(OC)c1OC	TDP1 cell CPT inconclusive
C=CC(=O)Nc1ccc(CN2C(=O)N(c3c(Cl)c(OC)cc(OC)c3Cl)Cc3cnc(NCCCCN(CC)CC)nc32)cc1	DRD3 antagonist -65.2, IL-1B inflam inh -67.0, DT40 TDP1 no CPT 13µM, TDP1 cell CPT 11.6µM
O=C(O)c1ccc(OCCN2CCCC2=O)cc1	none
COc1ccc(NC(=O)c2cc3cc(C)ccc3[nH]2)cc1	none (no result: DRD3 antagonist, IL-1B inflam inh)
COc1ccc(-c2nc(SCC(=O)NC3CCCC3)c(-c3ccc(OC)cc3)[nH]2)cc1	DT40 TDP1 no CPT 16µM, TDP1 cell CPT inconclusive
COc1cc(=O)n2c(c1C(=O)NC(C)c1ccco1)CCN(Cc1ccccc1Cl)CC2 (centres undefined)	none (no result: DRD3 antagonist, IL-1B inflam inh, DRD3 agonist, ClpP mod)
N=c1c2c(-c3ccccc3)c(-c3ccccc3)n(Cc3ccco3)c2ncn1CCCN1CCOCC1	IL-1B inflam inh -96, DT40 TDP1 no CPT 3.7µM, TDP1 cell CPT inconclusive (no result: ClpP mod)
COc1cccc(NC(=O)c2sc3nc(N4CCOCC4)c4c(c3c2N)CCCC4)c1	DT40 TDP1 no CPT 23µM, TDP1 cell CPT 26µM
CC(=O)Oc1ccc(/C=c2\sc3ncnn3c2=O)cc1	DT40 TDP1 no CPT inconclusive, TDP1 cell CPT 21µM
C[C@H](CO)N1C[C@H](C)[C@@H](CN(C)S(=O)(=O)c2cn(C)cn2)Oc2c(NS(=O)(=O)c3ccccc3)cccc2C1=O	DRD3 agonist 49
Cc1ccc(C(=O)OCC(=O)c2c[nH]c3ccccc23)cc1NC(=O)c1ccco1	IL-1B inflam inh inconclusive, DT40 TDP1 no CPT 21µM, TDP1 cell CPT inconclusive
CCOC(=O)C(C)N1N=C(/C=C/c2ccc(OC)cc2)CCC1=O (centres undefined)	DT40 TDP1 no CPT 13µM, TDP1 cell CPT inconclusive
CCOC(=O)C(=O)Nc1nnc2n1CCS2	none (no result: DRD3 antagonist, IL-1B inflam inh)
CN(C)CC(O)CN1C(=O)NC(C)(C)C1=O (centres undefined)	none
Cc1ccc(C)c(CN2C(=O)c3ccccc3S(=O)c3ccc(C(=O)N(C)Cc4ccccc4)cc32)c1 (centres undefined)	DT40 TDP1 no CPT inconclusive, TDP1 cell CPT 18µM (no result: DRD3 antagonist, IL-1B inflam inh)
COc1ccc(Cc2noc(CN(C)Cc3ccc(-n4cccn4)cc3)n2)cc1OC	DT40 TDP1 no CPT 20.6µM, TDP1 cell CPT inconclusive
CCn1c(C)cc(O)c(C(=O)Nc2cccc(Cl)c2)c1=O	DT40 TDP1 no CPT 3.7µM, TDP1 cell CPT inconclusive
O=C(Cn1c(=O)cnc2ccccc21)Nc1cccc(S(=O)(=O)N2CCCCC2)c1	DT40 TDP1 no CPT inconclusive, TDP1 cell CPT inconclusive
COc1ccc(Sc2nc(-c3ccccn3)ncc2OC)cc1	DT40 TDP1 no CPT 3.3µM, TDP1 cell CPT 2.9µM (no result: ClpP mod)
COc1ccccc1CNC(=O)CCC(=O)N1CC2CCCN2c2ccccc21 (centres undefined)	none (no result: DRD3 antagonist, IL-1B inflam inh)
CCOc1ccc(-n2cnnn2)cc1S(=O)(=O)NCc1ccccc1	none
CCSc1nn(CC(=O)Nc2cccc(Cl)c2)c(N)c1S(=O)(=O)c1ccc(OC)cc1	DT40 TDP1 no CPT inconclusive, TDP1 cell CPT inconclusive (no result: DRD3 antagonist, IL-1B inflam inh)
COc1ccc(CNC(=S)Nc2ccc(Br)cc2)cc1	DT40 TDP1 no CPT 18µM, TDP1 cell CPT inconclusive
CCC(=O)NC(=S)Nc1ccccc1C(F)(F)F	ClpP mod 32µM
C/C(CC(=O)Nc1ccccc1C#N)=N\NC(=O)c1ccncc1	none (no result: ClpP mod)
COc1cc(-c2nn3c(COc4ccccc4)nnc3s2)cc(OC)c1OC	none
C/C(=N/Nc1ccc([N+](=O)[O-])cc1)c1c[nH]c2ccccc12	DT40 TDP1 no CPT inconclusive, TDP1 cell CPT inconclusive
COc1ccc(Cl)cc1S(=O)(=O)NC(C)C(=O)NCc1cccnc1 (centres undefined)	none (no result: ClpP mod)
CC1CCN(S(=O)(=O)c2cccc(S(=O)(=O)N3CCCC3)c2)CC1	DT40 TDP1 no CPT inconclusive (no result: ClpP mod)
CCOc1ccc2[nH]c3c(NCCO)ncnc3c2c1	none
CCC(c1nnnn1-c1ccc2c(c1)OCCO2)N1CCN(c2ncccn2)CC1 (centres undefined)	DRD3 antagonist inconclusive, DT40 TDP1 no CPT inconclusive, TDP1 cell CPT inconclusive
CCOc1ccc(CC(=O)Nc2ccc(S(=O)(=O)N3CCCC3)cc2)cc1	DT40 TDP1 no CPT 15µM, TDP1 cell CPT inconclusive
Cc1cccc(CNc2ncnc3ccc(-c4ccccc4C#N)cc23)c1	none (no result: DRD3 antagonist, IL-1B inflam inh, DRD3 agonist, ClpP mod)
Cc1ccc(CN2C(=O)c3ccccc3C2C(=O)NC2CCCCCC2)cc1 (centres undefined)	DT40 TDP1 no CPT inconclusive (no result: DRD3 antagonist, IL-1B inflam inh)
